Measured values reported in the supplement of paper PMC10849652.
The full data set covers some 8,800 targets. This sample favours those with a hit. About 0.5% of all pairs of compound and target were hits. Unmarked numbers belong to inactive results.

Tests used:
Assay in all cases: log2 fold change, soluble protein after heating vs DMSO (PISA); higher = thermal stabilisation; K562 lysate, 10 uM; active = over 0.2 and 3.5 SD of the protein, either way, in both replicates (recomputed)
vemurafenib = compound: CCCS(=O)(=O)Nc1ccc(F)c(C(=O)c2c[nH]c3ncc(-c4ccc(Cl)cc4)cc23)c1F [vemurafenib]
Procedure, shortened: (§1)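 Log-two fold change in thermal stability relative to solvent controls is reported from duplicates. For each sample, crude K562 extract from dounce-homogenised pellets in PBS pH 7.4 with 1 mM MgCl2, at 1 mg/mL protein, was treated with 10 μM compound for 30 min. Aliquots heated for 3 min across 48°C-58°C were pooled, brought to 0.5% NP-40 at 4°C and cleared at 21,000xg for 90 min. The supernatant was quantified by TMTpro 16plex LC-MS/MS with channel sums equalised.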

[1] = compound: CCCS(=O)(=O)Nc1ccc(F)c(C(=O)c2c[nH]c3ncc(Cl)cc23)c1F
Procedure, shortened: as §1

barasertib = compound: CCN(CCCOc1ccc2c(Nc3cc(CC(=O)Nc4cccc(F)c4)[nH]n3)ncnc2c1)CCOP(=O)(O)O [barasertib]
Procedure, shortened: as §1

[2] = compound: CC[C@@H]1C(=O)N(C)c2cnc(Nc3ccc(C(=O)NC4CCN(C)CC4)cc3OC)nc2N1C1CCCC1
Procedure, shortened: as §1

volasertib = compound: CC[C@@H]1C(=O)N(C)c2cnc(Nc3ccc(C(=O)N[C@H]4CC[C@H](N5CCN(CC6CC6)CC5)CC4)cc3OC)nc2N1C(C)C [volasertib]
Procedure, shortened: as §1

[3] = compound: CCn1c(C(=O)N(C2CC2)C2CC2)cc2c3c(ncn3C)c(Nc3cc(C)n(C)n3)nc21
Procedure, shortened: as §1

[4] = compound: CCn1cc(-c2ccnc3[nH]c(-c4cccc(CN(C)C)c4)cc23)c(-c2ccc(NC(=O)N(C)C)cc2)n1
Procedure, shortened: as §1

[5] = compound: CN1CCC(CNc2ccc3ncc(-c4cccc(OC(F)(F)F)c4)n3n2)CC1
Procedure, shortened: as §1

saracatinib = compound: CN1CCN(CCOc2cc(OC3CCOCC3)c3c(Nc4c(Cl)ccc5c4OCO5)ncnc3c2)CC1 [saracatinib]
Procedure, shortened: as §1

sotrastaurin = compound: CN1CCN(c2nc(C3=C(c4c[nH]c5ccccc45)C(=O)NC3=O)c3ccccc3n2)CC1 [sotrastaurin]
Procedure, shortened: as §1

alvocidib = compound: CN1CC[C@H](c2c(O)cc(O)c3c(=O)cc(-c4ccccc4Cl)oc23)[C@H](O)C1 [alvocidib]
Procedure, shortened: as §1

Tubastatin A = compound: CN1CCc2c(c3ccccc3n2Cc2ccc(C(=O)NO)cc2)C1 [Tubastatin A]
Procedure, shortened: as §1

[6] = compound: CNC(=O)C1=CC=CC=C1NC2=NC(=NC=C2Cl)NC3=C(C=C(C=C3)N4CCOCC4)OC
Procedure, shortened: as §1

defactinib = compound: CNC(=O)c1ccc(Nc2ncc(C(F)(F)F)c(NCc3nccnc3N(C)S(C)(=O)=O)n2)cc1 [defactinib]
Procedure, shortened: as §1

[7] = compound: CNc1nc(-c2ccc3c(N)n[nH]c3c2)cc(N2C[C@@H](C(=O)NC3CCCCC3)CC[C@H]2C)n1
Procedure, shortened: as §1

encorafenib = compound: COC(=O)N[C@@H](C)CNc1nccc(-c2cn(C(C)C)nc2-c2cc(Cl)cc(NS(C)(=O)=O)c2F)n1 [encorafenib]
Procedure, shortened: as §1

[8] = compound: COC(=O)[C@H](CCSC)NC(=O)C1=C(C=C(C=C1)NC[C@H](CS)N)C2=CC=CC=C2
Procedure, shortened: as §1

alisertib = compound: COc1cc(Nc2ncc3c(n2)-c2ccc(Cl)cc2C(c2c(F)cccc2OC)=NC3)ccc1C(=O)O [alisertib]
Procedure, shortened: as §1

[9] = compound: COc1cc2nc(-c3cc(F)ccc3O)nc(N[C@@H]3CNC[C@H]3C(C)(C)O)c2cc1OC
Procedure, shortened: as §1

gefitinib = compound: COc1cc2ncnc(Nc3ccc(F)c(Cl)c3)c2cc1OCCCN1CCOCC1 [gefitinib]
Procedure, shortened: as §1

Chain of UniProt Q86UW6 (Q86UW6 whole entry, looked up): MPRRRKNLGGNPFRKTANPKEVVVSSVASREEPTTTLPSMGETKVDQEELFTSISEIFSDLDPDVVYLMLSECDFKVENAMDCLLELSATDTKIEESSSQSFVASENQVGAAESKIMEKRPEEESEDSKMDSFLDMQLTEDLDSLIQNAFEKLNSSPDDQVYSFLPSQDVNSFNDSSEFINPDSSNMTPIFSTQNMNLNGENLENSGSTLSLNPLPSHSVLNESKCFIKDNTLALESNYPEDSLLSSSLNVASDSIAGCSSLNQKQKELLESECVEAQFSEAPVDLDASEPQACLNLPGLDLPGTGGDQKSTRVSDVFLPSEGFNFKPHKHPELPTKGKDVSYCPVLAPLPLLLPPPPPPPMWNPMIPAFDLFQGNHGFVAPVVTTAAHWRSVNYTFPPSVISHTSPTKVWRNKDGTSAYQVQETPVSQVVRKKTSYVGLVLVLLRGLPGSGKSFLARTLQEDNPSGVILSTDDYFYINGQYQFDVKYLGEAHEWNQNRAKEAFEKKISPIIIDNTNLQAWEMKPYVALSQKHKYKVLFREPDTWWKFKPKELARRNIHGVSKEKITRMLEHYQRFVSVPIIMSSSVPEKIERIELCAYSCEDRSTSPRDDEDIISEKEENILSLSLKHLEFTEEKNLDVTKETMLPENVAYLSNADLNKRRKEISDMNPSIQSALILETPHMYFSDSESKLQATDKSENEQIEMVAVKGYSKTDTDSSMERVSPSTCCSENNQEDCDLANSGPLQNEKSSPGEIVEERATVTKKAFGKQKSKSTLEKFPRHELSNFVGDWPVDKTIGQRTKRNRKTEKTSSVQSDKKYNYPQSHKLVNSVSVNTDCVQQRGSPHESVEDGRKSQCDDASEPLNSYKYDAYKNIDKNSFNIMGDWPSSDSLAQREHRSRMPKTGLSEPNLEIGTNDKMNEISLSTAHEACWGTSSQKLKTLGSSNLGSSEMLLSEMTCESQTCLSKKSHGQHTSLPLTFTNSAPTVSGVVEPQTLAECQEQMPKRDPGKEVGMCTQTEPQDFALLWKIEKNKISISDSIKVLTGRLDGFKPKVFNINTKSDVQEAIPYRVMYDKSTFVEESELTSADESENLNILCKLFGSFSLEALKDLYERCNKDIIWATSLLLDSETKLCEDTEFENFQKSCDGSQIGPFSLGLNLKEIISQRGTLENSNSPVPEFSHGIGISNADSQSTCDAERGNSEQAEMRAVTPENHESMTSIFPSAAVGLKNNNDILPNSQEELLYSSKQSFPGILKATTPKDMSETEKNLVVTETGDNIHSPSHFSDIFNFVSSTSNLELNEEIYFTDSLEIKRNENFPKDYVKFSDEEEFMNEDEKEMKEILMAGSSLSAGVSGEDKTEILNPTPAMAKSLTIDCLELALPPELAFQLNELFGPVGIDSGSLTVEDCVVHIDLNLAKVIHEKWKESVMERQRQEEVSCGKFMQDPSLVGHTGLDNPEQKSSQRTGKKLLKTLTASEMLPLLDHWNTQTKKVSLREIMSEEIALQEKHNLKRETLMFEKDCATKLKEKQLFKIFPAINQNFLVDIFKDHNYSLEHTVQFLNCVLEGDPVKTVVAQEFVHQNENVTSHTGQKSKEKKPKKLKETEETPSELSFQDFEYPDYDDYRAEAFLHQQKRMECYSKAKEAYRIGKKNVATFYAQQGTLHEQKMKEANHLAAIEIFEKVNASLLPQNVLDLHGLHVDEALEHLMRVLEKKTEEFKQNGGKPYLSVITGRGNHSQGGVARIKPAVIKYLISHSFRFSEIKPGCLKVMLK
Chain of UniProt Q08J23 (Q08J23 whole entry, looked up): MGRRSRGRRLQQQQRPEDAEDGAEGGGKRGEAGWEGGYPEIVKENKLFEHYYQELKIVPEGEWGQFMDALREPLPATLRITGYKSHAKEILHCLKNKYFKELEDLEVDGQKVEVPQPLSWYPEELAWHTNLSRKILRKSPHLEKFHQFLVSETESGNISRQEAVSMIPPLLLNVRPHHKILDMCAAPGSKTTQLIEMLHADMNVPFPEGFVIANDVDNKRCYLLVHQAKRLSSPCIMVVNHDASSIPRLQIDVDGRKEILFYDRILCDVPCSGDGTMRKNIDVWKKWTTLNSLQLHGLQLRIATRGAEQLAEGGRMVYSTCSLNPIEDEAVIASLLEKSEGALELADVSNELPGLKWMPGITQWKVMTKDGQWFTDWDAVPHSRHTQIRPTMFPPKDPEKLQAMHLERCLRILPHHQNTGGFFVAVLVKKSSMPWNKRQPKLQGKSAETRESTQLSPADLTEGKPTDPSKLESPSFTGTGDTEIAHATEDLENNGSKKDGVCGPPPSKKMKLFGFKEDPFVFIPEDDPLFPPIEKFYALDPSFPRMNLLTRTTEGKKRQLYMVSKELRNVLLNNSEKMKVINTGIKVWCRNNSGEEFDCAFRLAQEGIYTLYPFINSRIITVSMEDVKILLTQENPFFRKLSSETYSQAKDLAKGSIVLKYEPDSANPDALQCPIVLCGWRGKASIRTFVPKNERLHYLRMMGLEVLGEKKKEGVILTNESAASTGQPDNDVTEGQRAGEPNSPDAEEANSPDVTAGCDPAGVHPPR
Chain of UniProt Q8WUM0 (Q8WUM0 whole entry, looked up): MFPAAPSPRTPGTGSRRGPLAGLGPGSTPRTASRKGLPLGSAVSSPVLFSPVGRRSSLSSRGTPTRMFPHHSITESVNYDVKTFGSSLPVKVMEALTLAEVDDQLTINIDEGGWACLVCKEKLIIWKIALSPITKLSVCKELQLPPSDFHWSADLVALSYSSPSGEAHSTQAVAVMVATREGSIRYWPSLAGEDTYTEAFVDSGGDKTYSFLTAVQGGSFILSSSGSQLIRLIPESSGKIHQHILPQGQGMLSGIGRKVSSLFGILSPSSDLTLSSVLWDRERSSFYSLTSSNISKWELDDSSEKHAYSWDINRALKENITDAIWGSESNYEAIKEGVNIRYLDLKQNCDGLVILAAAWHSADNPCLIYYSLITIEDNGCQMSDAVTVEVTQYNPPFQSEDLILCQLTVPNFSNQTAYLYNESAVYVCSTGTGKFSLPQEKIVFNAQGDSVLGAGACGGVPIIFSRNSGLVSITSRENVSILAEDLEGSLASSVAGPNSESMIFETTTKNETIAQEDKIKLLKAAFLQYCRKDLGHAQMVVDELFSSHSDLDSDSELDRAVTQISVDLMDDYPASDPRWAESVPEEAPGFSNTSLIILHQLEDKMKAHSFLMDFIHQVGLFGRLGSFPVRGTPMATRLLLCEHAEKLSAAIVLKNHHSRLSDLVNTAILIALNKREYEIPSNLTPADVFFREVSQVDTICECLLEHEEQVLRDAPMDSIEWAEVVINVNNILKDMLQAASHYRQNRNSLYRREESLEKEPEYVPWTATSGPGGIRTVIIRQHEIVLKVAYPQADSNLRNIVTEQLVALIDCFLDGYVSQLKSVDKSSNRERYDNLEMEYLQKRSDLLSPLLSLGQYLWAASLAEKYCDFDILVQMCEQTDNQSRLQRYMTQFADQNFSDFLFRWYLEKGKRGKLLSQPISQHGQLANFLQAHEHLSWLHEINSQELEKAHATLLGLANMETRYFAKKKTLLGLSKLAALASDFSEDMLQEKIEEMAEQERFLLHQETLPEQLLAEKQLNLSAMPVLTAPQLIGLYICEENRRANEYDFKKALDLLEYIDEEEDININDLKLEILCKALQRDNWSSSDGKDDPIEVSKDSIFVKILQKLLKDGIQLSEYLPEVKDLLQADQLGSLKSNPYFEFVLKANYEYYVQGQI
Chain of UniProt Q96DH6 (Q96DH6 whole entry, looked up): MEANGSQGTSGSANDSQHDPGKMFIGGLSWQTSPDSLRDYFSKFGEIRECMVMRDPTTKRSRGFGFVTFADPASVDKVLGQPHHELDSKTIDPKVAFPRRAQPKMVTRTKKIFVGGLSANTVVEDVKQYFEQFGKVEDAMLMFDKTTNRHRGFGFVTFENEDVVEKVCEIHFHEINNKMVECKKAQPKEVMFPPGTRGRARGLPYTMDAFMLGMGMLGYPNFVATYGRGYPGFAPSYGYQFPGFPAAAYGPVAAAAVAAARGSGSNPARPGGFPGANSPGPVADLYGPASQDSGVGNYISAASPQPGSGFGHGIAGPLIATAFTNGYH
Chain of UniProt Q5VZE5 (Q5VZE5 whole entry, looked up): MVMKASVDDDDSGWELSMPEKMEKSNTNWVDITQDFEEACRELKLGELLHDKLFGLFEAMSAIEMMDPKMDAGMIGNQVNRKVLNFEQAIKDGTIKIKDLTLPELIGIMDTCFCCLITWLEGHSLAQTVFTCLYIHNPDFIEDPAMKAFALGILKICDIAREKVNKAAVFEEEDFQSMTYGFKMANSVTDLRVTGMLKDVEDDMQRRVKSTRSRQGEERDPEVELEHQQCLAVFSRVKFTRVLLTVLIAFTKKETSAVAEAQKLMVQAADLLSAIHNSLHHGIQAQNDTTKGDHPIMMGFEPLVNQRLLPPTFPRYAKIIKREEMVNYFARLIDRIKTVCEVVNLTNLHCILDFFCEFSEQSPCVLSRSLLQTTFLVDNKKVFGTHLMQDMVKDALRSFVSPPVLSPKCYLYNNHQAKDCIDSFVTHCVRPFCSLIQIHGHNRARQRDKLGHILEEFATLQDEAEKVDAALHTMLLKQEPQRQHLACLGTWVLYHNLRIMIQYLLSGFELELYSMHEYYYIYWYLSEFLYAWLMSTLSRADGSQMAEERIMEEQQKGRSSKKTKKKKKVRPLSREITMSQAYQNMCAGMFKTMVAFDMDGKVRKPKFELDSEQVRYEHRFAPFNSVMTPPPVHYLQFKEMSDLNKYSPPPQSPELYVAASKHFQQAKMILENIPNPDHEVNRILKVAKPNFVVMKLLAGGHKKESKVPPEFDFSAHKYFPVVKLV
Chain of UniProt Q15653 (Q15653 whole entry, looked up): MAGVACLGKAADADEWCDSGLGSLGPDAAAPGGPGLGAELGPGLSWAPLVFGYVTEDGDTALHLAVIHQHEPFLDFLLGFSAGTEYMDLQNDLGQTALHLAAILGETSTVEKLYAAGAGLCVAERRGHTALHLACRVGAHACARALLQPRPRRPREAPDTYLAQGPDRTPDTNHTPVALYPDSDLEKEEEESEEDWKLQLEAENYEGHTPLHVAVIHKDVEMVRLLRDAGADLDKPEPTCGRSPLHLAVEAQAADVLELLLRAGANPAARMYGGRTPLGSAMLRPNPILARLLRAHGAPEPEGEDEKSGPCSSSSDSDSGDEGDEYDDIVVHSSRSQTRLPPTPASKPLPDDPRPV

Target | log2 fold change (vemurafenib) | log2 fold change [1] | log2 fold change (barasertib) | log2 fold change [2] | log2 fold change (volasertib) | log2 fold change [3] | log2 fold change [4] | log2 fold change [5] | log2 fold change (saracatinib) | log2 fold change (sotrastaurin) | log2 fold change (alvocidib) | log2 fold change (Tubastatin A) | log2 fold change [6] | log2 fold change (defactinib) | log2 fold change [7] | log2 fold change (encorafenib) | log2 fold change [8] | log2 fold change (alisertib) | log2 fold change [9] | log2 fold change (gefitinib)
NSUN2 (UniProt Q08J23) | 0.028 | 0.004 | -0.006 | -0.032 | 0.004 | 0.037 | 0.081 | -0.022 | 0.006 | 0.005 | 0.019 | -0.097 | -0.018 | 0.007 | -0.024 | -0.011 | 0.096 | 0.014 | -0.007 | -0.02
NAA35 (UniProt Q5VZE5) | 0 | 0.015 | -0.01 | 0.05 | -0.026 | 0.001 | 0.179 | -0.035 | 0.026 | 0.006 | 0.018 | -0.056 | -0.007 | 0.034 | 0 | 0.01 | -0.001 | -0.026 | -0.006 | -0.008
NGLY1 (UniProt Q96IV0) | 0.015 | 0.01 | 0.043 | -0.102 | -0.034 | 0.002 | 0.09 | -0.02 | 0.013 | 0.024 | -0.041 | -0.089 | -0.013 | 0.022 | 0 | -0.009 | 0.111 | 0.002 | 0.001 | -0.044
MSI2 (UniProt Q96DH6) | 0.039 | -0.007 | 0.009 | 0.016 | -0.023 | 0.13 | -0.014 | 0.002 | -0.015 | -0.002 | 0.035 | -0.082 | -0.04 | 0.076 | -0.012 | 0.144 | -0.023 | 0.026 | -0.012 | -0.031
NCKAP1L (UniProt P55160) | -0.14 | 0.032 | 0.131 | -0.068 | 0.004 | -0.049 | -0.025 | -0.082 | -0.083 | 0.032 | -0.033 | -0.043 | 0.198 | 0.009 | 0.063 | 0.058 | -0.223 | 0.022 | -0.025 | -0.059
NUP188 (UniProt Q5SRE5) | -0.006 | -0.006 | 0.074 | -0.067 | -0.077 | 0.05 | -0.031 | -0.045 | 0.029 | 0.021 | 0.004 | -0.049 | -0.018 | 0.038 | -0.016 | -0.045 | 0.043 | -0.007 | 0.025 | 0.011
NUDT5 (UniProt Q9UKK9) | -0.019 | -0.001 | -0.042 | 0.043 | 0.015 | -0.054 | -0.267 | 0.27 (active) | -0.022 | 0.034 | -0.137 | 0.052 | -0.01 | 0.072 | -0.018 | 0.034 | 0.006 | 0.004 | 0.003 | -0.002
NUSAP1 (UniProt Q9BXS6) | 0.001 | 0.009 | -0.002 | 0.073 | 0.004 | -0.009 | -0.399 (active) | 0.189 | 0.019 | -0.001 | -0.17 | 0.029 | -0.02 | 0.027 | 0.07 | 0.012 | -0.028 | 0.01 | -0.002 | -0.012
NT5DC2 isoform 2 (UniProt Q9H857) | 0 | 0.069 | 0.001 | 0.011 | -0.028 | -0.01 | 0.034 | 0.03 | -0.017 | 0.117 | -0.037 | 0.02 | 0.026 | 0.007 | 0.032 | -0.037 | -0.035 | 0.013 | -0.001 | -0.055
NFKBIB (UniProt Q15653) | -0.058 | 0.041 | -0.059 | 0.099 | 0.068 | -0.054 | -0.535 (active) | 0.096 | -0.013 | -0.002 | -0.146 | -0.077 | 0.053 | -0.007 | -0.006 | 0.006 | 0.06 | 0 | -0.031 | 0.064
NF1 (UniProt P21359) | 0.019 | 0.024 | 0.029 | -0.044 | -0.048 | 0.031 | -0.035 | -0.041 | 0.001 | -0.029 | 0.03 | -0.098 | 0.029 | 0.012 | 0.009 | 0.026 | -0.267 | 0.03 | 0.006 | 0.058
OGFOD2 (UniProt Q6N063) | 0.024 | 0.173 | 0.005 | -0.147 | -0.062 | -0.023 | -0.042 | 0.071 | -0.047 | 0.039 | 0.029 | 0.033 | 0.059 | 0.015 | -0.125 | -0.054 | 0.223 (active) | 0.009 | -0.014 | -0.065
N4BP2 (UniProt Q86UW6) | -0.001 | 0.052 | -0.018 | 0.029 | -0.014 | 0 | -0.336 (active) | 0.029 | 0.018 | 0.05 | 0.063 | -0.17 | 0.052 | 0.021 | -0.004 | 0.06 | 0.003 | 0.016 | 0 | -0.005
NUP133 (UniProt Q8WUM0) | 0.009 | 0.014 | 0.01 | -0.028 | -0.081 | 0.05 | -0.047 | 0.04 | 0.014 | 0.038 | -0.08 | -0.111 | -0.007 | 0.035 | -0.028 | 0.039 | 0.002 | -0.009 | 0.011 | -0.003
PAFAH1B3 (UniProt Q15102) | -0.008 | 0.002 | 0.119 | -0.061 | -0.067 | 0.031 | -0.04 | -0.021 | 0.013 | -0.009 | 0.005 | -0.067 | 0.019 | 0.065 | -0.017 | -0.016 | 0.212 (active) | 0.058 | -0.022 | -0.02
MYOM1 (UniProt P52179) | 0.015 | -0.082 | 0.021 | 0.049 | 0.123 | -0.356 | -0.185 | 0.088 | -0.086 | -0.163 | 0.039 | -0.033 | -0.092 | 0.194 | 0.139 | 0.065 | -0.011 | 0.215 | -0.06 | 0.026
